Experimental data from PubChem BioAssay.
Active and inactive are the calls of the source.

What was measured:
[1] = tested on: PRMT1 (protein arginine N-methyltransferase 1); experiment: PRMT1 binders on small-molecule microarrays, primary screen, biochemical, small-molecule microarray, 635 nm fluorescence (AID 1088); conditions: small-molecule microarray binding, higher = more signal;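 note: binding of Prmt1 protein to compounds spotted on small-molecule microarray slides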
[2] = yeast growth modulation, basal conditions, primary screen, YJM789 clinical isolate, OD600, 24 h (AID 1089);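 note: growth of clinical yeast isolate S. cerevisiae YJM 789 seeded 1000 cells per well; test concentration not given here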; conditions: S. cerevisiae YJM789 growth, higher = more signal, called active from +8 up or from −8 down
[3] = fission yeast growth modulation, primary screen, strain 972, OD600, 24 h, no modulator (AID 1090);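 note: basal condition with compound alone and no growth modifier present; test concentration not given here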; conditions: S. pombe 972 growth, higher = more signal, called active from +8 up or from −8 down
[4] = S. cerevisiae growth modulation with rapamycin, primary screen, strain BY4716, OD600, 96 h (AID 1091); conditions: higher = more signal, called active from +8 up or from −8 down; note: test concentration not given here
[5] = target: Torsin-1A-interacting protein 2 (Homo sapiens) (UniProt Q8NFQ8); experiment: LULL1 binders on small-molecule microarray, primary screen, cell lysate, human LULL1 lysate, 635/667 nm fluorescence (AID 1092); conditions: hLULL1 lysate binding, 635 nm fluorescence, higher = more signal;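 note: probe is lysate of COS7 cells overexpressing human LULL1; score merges per-feature 667 nm fluorescence with signal-to-noise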
[6] = E. coli growth modulation, two-sided OD650, primary screen, E. coli filamentation project, strain DRC41, 24 h (AID 1093); conditions: OD650, 24 h, higher = more signal, called active from +8 up or from −8 down;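 note: MC1000 strain lacking acrAB efflux and sulA so SOS filamentation is blocked; test concentration not given here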
[7] = small-molecule microarray binders of probe aLefty2, primary screen, biochemical, biotinylated probe, 635/667 nm fluorescence (AID 1094); conditions: higher = more signal;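 note: score merges spot fluorescence near 667 nm with spot signal-to-noise ratio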
[8] = tested on: Noggin (protein binding on small-molecule microarray); experiment: Noggin binders on small-molecule microarray, primary screen, biochemical, 635/667 nm fluorescence (AID 1095); conditions: 635 nm fluorescence, higher = more signal;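 note: score merges 667 nm feature fluorescence with signal to noise over triplicate slides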
[9] = target: Neurogenic locus notch homolog protein 3 (Homo sapiens) (UniProt Q9UM47); experiment: NOTCH3 binders on small-molecule microarray, primary screen, biochemical, 635/667 nm fluorescence (AID 1096); conditions: NOTCH3 binding, 635 nm fluorescence, higher = more signal
[10] = small-molecule microarray binders of probe aEGFR, primary screen, biochemical, biotinylated probe, 635/667 nm fluorescence (AID 1097); conditions: higher = more signal;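 note: probe is a biotinylated anti-EGFR antibody binding compounds printed on slides; score combines fluorescence near 667 nm and signal to noise of each spot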

Chain of Torsin-1A-interacting protein 2 (Homo sapiens) (Q8NFQ8 whole entry, looked up): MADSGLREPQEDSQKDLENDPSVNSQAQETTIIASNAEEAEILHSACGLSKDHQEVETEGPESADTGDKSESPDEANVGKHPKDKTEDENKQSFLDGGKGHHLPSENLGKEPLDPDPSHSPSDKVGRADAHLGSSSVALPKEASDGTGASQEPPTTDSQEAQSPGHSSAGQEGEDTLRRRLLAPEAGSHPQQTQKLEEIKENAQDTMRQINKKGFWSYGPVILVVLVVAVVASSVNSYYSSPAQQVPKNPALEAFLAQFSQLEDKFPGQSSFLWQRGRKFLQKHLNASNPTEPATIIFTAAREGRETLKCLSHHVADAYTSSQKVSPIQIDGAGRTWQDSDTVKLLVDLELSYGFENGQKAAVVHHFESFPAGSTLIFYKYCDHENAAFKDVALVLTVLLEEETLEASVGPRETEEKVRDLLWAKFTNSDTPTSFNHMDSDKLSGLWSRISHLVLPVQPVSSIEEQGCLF
Chain of Neurogenic locus notch homolog protein 3 (Homo sapiens) (Q9UM47 whole entry, looked up): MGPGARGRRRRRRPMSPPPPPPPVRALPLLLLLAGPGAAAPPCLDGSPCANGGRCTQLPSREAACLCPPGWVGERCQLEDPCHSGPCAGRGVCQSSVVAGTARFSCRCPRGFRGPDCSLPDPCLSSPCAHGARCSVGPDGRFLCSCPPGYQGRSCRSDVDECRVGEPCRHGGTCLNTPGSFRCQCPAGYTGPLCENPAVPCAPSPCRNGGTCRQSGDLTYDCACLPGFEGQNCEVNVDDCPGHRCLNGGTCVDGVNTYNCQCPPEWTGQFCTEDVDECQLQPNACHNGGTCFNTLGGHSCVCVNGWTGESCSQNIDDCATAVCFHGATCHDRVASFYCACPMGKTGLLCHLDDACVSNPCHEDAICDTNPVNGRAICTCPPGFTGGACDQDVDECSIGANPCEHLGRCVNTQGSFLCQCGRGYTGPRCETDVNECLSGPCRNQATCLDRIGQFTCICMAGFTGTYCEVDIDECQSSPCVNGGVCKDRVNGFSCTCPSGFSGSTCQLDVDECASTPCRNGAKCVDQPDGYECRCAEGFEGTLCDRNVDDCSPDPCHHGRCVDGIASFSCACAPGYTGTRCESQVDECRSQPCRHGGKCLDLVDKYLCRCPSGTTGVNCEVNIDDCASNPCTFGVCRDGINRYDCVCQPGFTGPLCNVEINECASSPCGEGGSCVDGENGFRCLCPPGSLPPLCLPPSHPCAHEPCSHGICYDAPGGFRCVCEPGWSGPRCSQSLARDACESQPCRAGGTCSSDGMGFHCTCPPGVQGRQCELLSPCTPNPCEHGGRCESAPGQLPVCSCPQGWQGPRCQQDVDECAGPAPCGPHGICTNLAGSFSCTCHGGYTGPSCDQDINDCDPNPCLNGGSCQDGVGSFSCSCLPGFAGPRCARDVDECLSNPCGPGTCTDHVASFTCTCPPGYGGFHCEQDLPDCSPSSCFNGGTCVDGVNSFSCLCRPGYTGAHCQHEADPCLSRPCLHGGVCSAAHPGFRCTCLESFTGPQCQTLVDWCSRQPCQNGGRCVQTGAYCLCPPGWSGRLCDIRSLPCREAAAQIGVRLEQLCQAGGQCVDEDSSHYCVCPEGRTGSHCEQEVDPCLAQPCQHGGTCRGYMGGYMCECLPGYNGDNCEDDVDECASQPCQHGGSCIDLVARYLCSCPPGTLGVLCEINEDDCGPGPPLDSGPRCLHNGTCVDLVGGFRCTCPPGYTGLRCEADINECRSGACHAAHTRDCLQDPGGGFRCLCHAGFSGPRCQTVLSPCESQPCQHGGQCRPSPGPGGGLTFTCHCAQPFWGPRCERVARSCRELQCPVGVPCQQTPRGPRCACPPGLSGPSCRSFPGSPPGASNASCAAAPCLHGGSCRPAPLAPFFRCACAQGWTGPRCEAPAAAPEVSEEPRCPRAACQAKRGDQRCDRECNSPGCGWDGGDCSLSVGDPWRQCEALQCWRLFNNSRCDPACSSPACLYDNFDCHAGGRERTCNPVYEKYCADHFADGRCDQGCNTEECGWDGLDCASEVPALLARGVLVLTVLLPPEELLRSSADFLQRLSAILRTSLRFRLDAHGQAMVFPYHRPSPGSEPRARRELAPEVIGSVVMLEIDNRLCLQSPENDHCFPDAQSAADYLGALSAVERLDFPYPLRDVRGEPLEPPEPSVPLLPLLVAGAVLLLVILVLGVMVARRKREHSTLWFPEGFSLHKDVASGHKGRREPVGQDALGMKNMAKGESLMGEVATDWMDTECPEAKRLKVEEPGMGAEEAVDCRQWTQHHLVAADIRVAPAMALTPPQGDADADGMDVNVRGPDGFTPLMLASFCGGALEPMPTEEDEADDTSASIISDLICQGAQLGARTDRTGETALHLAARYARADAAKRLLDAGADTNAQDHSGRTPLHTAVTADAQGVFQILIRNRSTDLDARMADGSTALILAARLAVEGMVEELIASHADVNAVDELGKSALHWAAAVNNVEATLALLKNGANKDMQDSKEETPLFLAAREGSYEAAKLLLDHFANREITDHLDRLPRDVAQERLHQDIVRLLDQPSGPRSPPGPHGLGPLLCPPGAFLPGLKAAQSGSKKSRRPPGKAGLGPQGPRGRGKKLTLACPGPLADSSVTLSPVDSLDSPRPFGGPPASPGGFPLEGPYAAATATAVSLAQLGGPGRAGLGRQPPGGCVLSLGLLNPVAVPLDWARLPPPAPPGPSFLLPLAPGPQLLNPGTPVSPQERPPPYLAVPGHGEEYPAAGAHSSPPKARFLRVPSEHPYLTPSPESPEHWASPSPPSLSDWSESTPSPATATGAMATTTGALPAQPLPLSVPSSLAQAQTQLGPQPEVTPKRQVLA

SMILES | composite z-score [1] | z-score [2] | z-score [3] | z-score [4] | composite z-score [5] | z-score [6] | composite z-score [7] | composite z-score [8] | composite z-score [9] | composite z-score [10]
COCCOC(=O)N1C(=O)[C@@]2(c3ccccc31)[C@H](C(=O)N1CCc3cc(OC)c(OC)cc3C1)[C@H]1C(=O)O[C@H](c3ccccc3)[C@H](c3ccccc3)N1[C@@H]2c1ccc(OCCO)cc1 | 1.51 | 2.26 (inactive) | 0.476 (inactive) | 4.47 (inactive) | 2.27 | 1.68 (inactive) | 0.103 | 0.94 | 0.995 | -0.0309
C=CC[C@@]12N=C(c3ccc(OCCCO)cc3)O[C@@H]1c1ccccc1N(C)C2=O | 1.55 | 0.501 (inactive) | -5.65 (inactive) | 0.432 (inactive) | 2.93 | 0.671 (inactive) | 0.246 | 1.75 | 0.997 | 0.0499
COc1ccc([C@H]2OC[C@@H]3C[C@@H](Cc4ccccc4)C(=O)N32)cc1 | 0.758 | -2.03 (inactive) | -3.18 (inactive) | 4.07 (inactive) | 0.0239 | -0.468 (inactive) | -0.103 | 0.892 | 0.75 | -0.0299
CCOC(=O)C[C@H]1[C@H](OC(=O)c2ccc(C(=O)c3ccccc3)cc2)[C@@H](NC(=O)c2ccccc2)c2cc(OCCCO)ccc2N1C(=O)c1ccc2ccccc2n1 | 0.81 | -0.121 (inactive) | -0.429 (inactive) | 0.443 (inactive) | 1.54 | 0.104 (inactive) | 0.418 | 0.0946 | 1.03 | -0.142
CC(C)C(=C=CC[C@H](O)c1ccc(OCCO)cc1)CCO | 1.55 | -1.83 (inactive) | -1.27 (inactive) | -0.768 (inactive) | 2.22 | -0.327 (inactive) | -0.0113 | 1.37 | -0.0409 | -0.12
O=C1C2C=CC(C(O)c3cccc4ccccc34)N(Nc3ccccc3F)C2C(=O)N1c1ccccc1 (stereo not given) | 1.54 | 0.0692 (inactive) | 0.865 (inactive) | 1.01 (inactive) | 3.69 | -0.316 (inactive) | 0.13 | 0.0926 | 1.12 | 0.222
COC(=O)[C@@]1(Cc2ccc(OC)cc2)[C@H]2c3cc(C(=O)N(C)C)n(Cc4ccc(S(C)(=O)=O)cc4)c3C[C@H]2CN1C(=O)c1ccccc1 | -0.142 | -3.22 (inactive) | -0.462 (inactive) | -0.154 (inactive) | 3.4 | 0.0416 (inactive) | -0.264 | 0.715 | 1.11 | 0.0174
Cc1ccc([C@@H]2C[C@@H](Sc3ccccc3)[C@H](C(=O)O)CN2S(=O)(=O)c2ccc(C)cc2)cc1 | 1.54 | -0.337 (inactive) | 0.565 (inactive) | -0.787 (inactive) | 3.53 | -0.773 (inactive) | 0.141 | 0.339 | 1.08 | 0.0082
CC(C)[Si](C#Cc1ccc(Oc2ccccc2)cc1)(O[Si](C#Cc1ccc(Oc2ccccc2)cc1)(C(C)C)C(C)C)C(C)C | 0.578 | 1.8 (inactive) | 0.267 (inactive) | 4.06 (inactive) | 0.981 | 1.06 (inactive) | -0.192 | 0.267 | -0.0319 | 0.0746
O=C1C[C@]2(c3ccc([N+](=O)[O-])cc3)C(=O)N(CC(F)(F)F)c3cc(CO)ccc3[C@H]2N1C1CCCCC1 | 0.137 | 0.926 (inactive) | -0.378 (inactive) | -1.03 (inactive) | -0.0451 | 0.685 (inactive) | -0.216 | -0.425 | -1.41 | -0.201
C=CCN1C(=O)[C@@]2(Cc3ccccc31)N=C(c1ccc(OCCCO)cc1)O[C@H]2c1ccccc1 | 1.54 | -1.95 (inactive) | -6.68 (inactive) | 2.77 (inactive) | 3.12 | 1.44 (inactive) | 0.352 | 0.638 | 1.11 | 0.122
C=CCN1C(=O)[C@]2(O[C@H](CCn3cc([C@H](O)c4ccccc4)nn3)[C@@H]([Si](C)(C)c3ccc(OC)cc3)[C@@H]2C)c2ccccc21 | 0.267 | -1.25 (inactive) | 0.0123 (inactive) | -0.198 (inactive) | 0.41 | -0.68 (inactive) | -0.113 | -0.308 | 0.183 | -0.145
CCOC(=O)C[C@H]1[C@H](OC(=O)c2ccc(C(=O)c3ccccc3)cc2)[C@@H](NC(=O)c2ccc3ccccc3c2)c2cc(OCCCO)ccc2N1C(=O)Cc1ccc(OC)cc1 | 0.789 | -0.0229 (inactive) | 0.713 (inactive) | 0.118 (inactive) | 1.43 | 0.458 (inactive) | 0.0633 | 0.0199 | 0.479 | -0.0688
O=C(NCCN1CCOCC1)C1N=C(c2ccc(OCCCO)cc2)N(c2ccccc2)O1 (stereo not given) | 1.54 | -0.101 (inactive) | -0.251 (inactive) | -0.36 (inactive) | 3.22 | 1 (inactive) | 0.443 | 1.19 | 0.0538 | -0.0099
COC(=O)C(CC#Cc1ccc2c(c1)[C@]1(C(=O)N2)[C@H](C(=O)Nc2nc3ccccc3s2)[C@H]2C(=O)O[C@H](c3ccccc3)[C@H](c3ccccc3)N2[C@@H]1c1ccc(O)cc1)C(=O)OC | 1.55 | 0.424 (inactive) | 0.301 (inactive) | 0.746 (inactive) | 2.82 | -1.05 (inactive) | -0.0258 | 0.709 | 1.03 | 0.221
COCCOC(=O)N1C(=O)[C@@]2(c3cc(C#CC4(O)CCCCCC4)ccc31)[C@H](c1ccccc1OCCO)N1[C@H](c3ccccc3)[C@H](c3ccccc3)OC(=O)[C@H]1[C@@H]2C(=O)N1CCN(c2ncccn2)CC1 | 1.55 | 2.46 (inactive) | 1.5 (inactive) | 6.01 (inactive) | 2.73 | 1.02 (inactive) | 0.028 | 0.574 | 0.959 | 0.219
COCCOC(=O)N1C(=O)[C@@]2(c3cc(C#CCC(C(=O)OC)C(=O)OC)ccc31)[C@H](C(=O)Nc1nc3ccccc3s1)[C@H]1C(=O)O[C@H](c3ccccc3)[C@H](c3ccccc3)N1[C@@H]2c1ccccc1OCCO | 1.56 | 2.48 (inactive) | 2.08 (inactive) | 3.23 (inactive) | 2.78 | 0.374 (inactive) | -0.0171 | 0.133 | 1.11 | 0.0556
CC[C@@H]1C=C(C(=O)O)[C@H](c2ccc(Br)cc2)N1S(=O)(=O)c1ccc(C)cc1 | 0.399 | -0.564 (inactive) | 0.794 (inactive) | -0.535 (inactive) | 2.7 | -0.319 (inactive) | 0.295 | 0.37 | 0.481 | -0.0512
COc1cc(NN2C(C(O)c3ccco3)C=CC3C(=O)N(c4ccccc4)C(=O)C32)cc(OC)c1OC (stereo not given) | 0.216 | 0.602 (inactive) | 0.0991 (inactive) | -0.234 (inactive) | 2.41 | -1.18 (inactive) | -0.2 | 0.0945 | 0.703 | -0.0688
CC1CC/C=C\[C@H]2OC34C=CCN(Cc5ccccc5)C(=O)[C@H]3N(CCCO)C(=O)[C@@H]4C2C(=O)O1 (stereo not given in full) | 0.398 | -1.7 (inactive) | -1.25 (inactive) | -0.807 (inactive) | 1.97 | 0.56 (inactive) | -0.254 | -1.12 | -0.106 | -0.283
CCC[C@@H]1C[C@@]1(CCC)[C@@H](NC(=O)c1ccccc1)c1cccc(Cl)c1 | 0.596 | 1.47 (inactive) | 1.52 (inactive) | 2.12 (inactive) | 3.23 | -0.452 (inactive) | 0.497 | 0.149 | 1.15 | 0.913
COC(=O)[C@@]1(Cc2ccc(F)cc2)[C@H]2c3cc(C(=O)N(C)C)n(Cc4ccccc4)c3C[C@H]2CN1C(=O)c1ccccc1 | 0.964 | 0.428 (inactive) | 1.49 (inactive) | 3.85 (inactive) | 1.73 | -0.466 (inactive) | 0.318 | -0.004 | 1.14 | 0.0709
[N-]=[N+]=NCc1ccccc1C[C@]1(C(N)=O)COC(c2ccc(OCCCO)cc2)=N1 | 0.945 | -4.72 (inactive) | -1.09 (inactive) | -1.19 (inactive) | 3.1 | 1.95 (inactive) | 0.0567 | -0.572 | 0.31 | 0.0641
C=CCNC(=O)[C@@H]1[C@H]2C(=O)O[C@H](c3ccccc3)[C@H](c3ccccc3)N2[C@H](c2ccc(O)cc2)[C@@]12C(=O)N(C(=O)OCCOC)c1ccc(C#CCNC(N)=O)cc12 | 1.03 | -1.76 (inactive) | 0.18 (inactive) | 0.462 (inactive) | 2.29 | -0.213 (inactive) | 0.261 | 1.12 | 1.1 | -0.0549
COc1ccc(C#Cc2ccc3c(c2)[C@]2(C(=O)N3)[C@H](C(=O)Nc3nc4ccccc4s3)[C@H]3C(=O)O[C@H](c4ccccc4)[C@H](c4ccccc4)N3[C@@H]2c2ccc(O)cc2)cc1 | 1.55 | 2.2 (inactive) | 0.98 (inactive) | 0.172 (inactive) | 3.26 | 0.943 (inactive) | -0.0353 | 1.82 | 1.02 | 0.398
COc1ccc(CCNC(=O)[C@@H]2c3ccccc3C(=O)N(Cc3ccccc3Cl)[C@H]2c2ccc(CO)cc2)cc1 | 0.533 | -0.874 (inactive) | -0.96 (inactive) | 0.35 (inactive) | 1.65 | -0.139 (inactive) | -0.0299 | -0.215 | 0.124 | 0.0121
CCCC[C@H]1OB(O)C[C@H]2C1=C(COC)C[C@H]1C(=O)N(C)C(=O)[C@H]12 | -0.15 | -0.937 (inactive) | -0.775 (inactive) | -0.635 (inactive) | 0.0079 | -0.908 (inactive) | -0.157 | 1.08 | 0.769 | -0.139
C=CCC(OC(C)=O)[C@@H]1[C@@H](N(Cc2cccc3ccccc23)C(=O)c2ccc(-c3ccccc3)cc2)c2cc(OCCCO)ccc2N1C(=O)c1ccc2ccccc2c1 (stereo not given in full) | 0.833 | -0.226 (inactive) | 0.435 (inactive) | 0.009 (inactive) | 1.76 | -0.601 (inactive) | -0.0174 | 0.251 | 0.643 | -0.0578
[N-]=[N+]=Nc1ccccc1[C@H]1OC(c2ccc(OCCCO)cc2)=N[C@@]1(CCS(=O)(=O)c1ccccc1)C(=O)NCC(O)CO (stereo not given in full) | 0.976 | -0.733 (inactive) | -0.213 (inactive) | 0.803 (inactive) | 3.64 | -0.168 (inactive) | 0.207 | 0.108 | 0.244 | -0.111
